According to PubChem BioAssay (NCI):
About 83,000 compounds went through this panel and 20% of them were active in at least one assay; those are over-represented in the sample as a whole.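 Step 1: grow cells in 96-well plates. Step 2: add test compound at a single concentration. Step 3: incubate 48 h. Step 4: record percent growth.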 Activity calls are given as the source filed them. The calls were made as follows: active = growth percent below 10; inactive = the rest.

How the values were obtained:
Test in all cases: NCI-60 one-dose screen, 48 h (100 = growth as untreated, 0 = no growth, -100 = all killed)
Conditions in all cases: 10 µM unless noted
[1] = system: NCI-H23 lung
[2] = system: NCI-H226 lung
[3] = system: NCI-H322M lung
[4] = system: HOP-62 NSCLC
[5] = system: NCI-H460 lung
[6] = system: HOP-92 NSCLC
[7] = system: A549/ATCC NSCLC
[8] = system: 786-0 renal
[9] = system: COLO 205 colon

Measured: growth

COC(=O)CC1=C(c2ccc([N+](=O)[O-])cc2)CCC1=O
inactive: [1] 100% | [2] 94% | [3] 115% | [4] 102% | [5] 103% | [6] 89.5% | [7] 94.7% | [8] 104% | [9] 98.2%

O=C1c2cc3c(cc2-c2c1c1ccc(Cl)cc1c(=O)n2CCCNCCO)OCO3
active: [1] -73% | [2] -70.9% | [3] -84.5% | [4] -81.4% | [5] -75.4% | [6] -79.4% | [7] -82.2% | [8] -81.6% | [9] -88.6%

O=C(c1ccccc1)C(CN1CCCCC1)c1ccccc1 (configuration not stated)
inactive: [1] 91.4% | [2] 91.6% | [3] 88.3% | [4] 68.2% | [5] 68.7% | [7] 79.9% | [9] 10.1%
active: [6] -12.2% | [8] 1.38%
